# Data as given in paper PMC7862700, “An all-to-all approach to the identification of sequence-specific readers for epigenetic DNA modifications on cytosine”.
# What was measured:
# Test in all cases: DAPPL (digital affinity profiling via proximity ligation, sequencing); 10 mM Tris-HCl pH 7.5, 50 mM NaCl, 1 mM DTT, 4% glycerol, room temperature, 30 min; GST-TFs on glutathione beads, 16-mer random dsDNA library, 0.1% formaldehyde crosslink after washing; high values mean tight binding
# FLI1 = biological target: T1, FLI1 (Homo sapiens, UniProt Q01543 1-452); details: protein: recombinant; tags: N-terminal GST; dsDNA, one strand shown
# T1 sequence: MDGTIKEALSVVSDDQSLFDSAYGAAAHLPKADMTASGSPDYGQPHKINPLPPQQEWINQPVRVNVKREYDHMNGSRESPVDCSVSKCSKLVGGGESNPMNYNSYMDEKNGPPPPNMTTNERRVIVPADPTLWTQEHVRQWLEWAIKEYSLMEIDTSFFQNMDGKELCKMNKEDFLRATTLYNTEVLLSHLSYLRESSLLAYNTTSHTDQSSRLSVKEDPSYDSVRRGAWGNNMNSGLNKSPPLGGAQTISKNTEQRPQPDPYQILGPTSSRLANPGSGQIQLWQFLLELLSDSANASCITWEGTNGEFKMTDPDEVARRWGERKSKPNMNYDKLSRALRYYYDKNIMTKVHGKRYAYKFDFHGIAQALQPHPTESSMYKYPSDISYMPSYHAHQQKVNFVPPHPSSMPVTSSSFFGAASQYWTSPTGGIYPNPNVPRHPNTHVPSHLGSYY
# How it was run: (§1)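 GST fusions of human transcription factors were expressed in yeast and captured with glutathione beads. Once given DNA barcodes and pooled alongside a tag-only sample, they were incubated for 30 min at room temperature with 200 nmole of a random double-stranded 16-mer DNA library in Tris/NaCl/DTT/glycerol buffer, then washed, crosslinked (0.1% formaldehyde), proximity-ligated, PCR-amplified and sequenced on an Illumina NextSeq500. The binding signal of each hexamer is its read frequency for a factor divided by its frequency for the tag-only sample.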
# ELK1 = biological target: T2, ELK1 (Homo sapiens, UniProt P19419 1-428); details: protein: recombinant; tags: N-terminal GST; dsDNA, one strand shown
# T2 sequence: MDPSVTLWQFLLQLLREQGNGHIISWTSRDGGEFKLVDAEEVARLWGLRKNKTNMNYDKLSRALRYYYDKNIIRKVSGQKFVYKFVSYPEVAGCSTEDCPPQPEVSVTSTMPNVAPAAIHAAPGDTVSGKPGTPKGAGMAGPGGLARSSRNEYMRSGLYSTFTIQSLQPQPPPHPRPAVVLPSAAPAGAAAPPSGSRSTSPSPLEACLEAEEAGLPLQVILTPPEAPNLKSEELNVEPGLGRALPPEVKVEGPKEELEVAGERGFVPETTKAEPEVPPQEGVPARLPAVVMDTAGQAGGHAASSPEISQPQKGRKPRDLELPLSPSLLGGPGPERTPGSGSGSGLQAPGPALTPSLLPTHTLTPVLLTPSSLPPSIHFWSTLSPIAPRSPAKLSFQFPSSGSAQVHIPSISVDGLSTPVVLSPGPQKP
# How it was run: as §1
# GABPA = biological target: T3, GABPA (Homo sapiens, UniProt Q06546 1-454); details: protein: recombinant; tags: N-terminal GST; dsDNA, one strand shown
# T3 sequence: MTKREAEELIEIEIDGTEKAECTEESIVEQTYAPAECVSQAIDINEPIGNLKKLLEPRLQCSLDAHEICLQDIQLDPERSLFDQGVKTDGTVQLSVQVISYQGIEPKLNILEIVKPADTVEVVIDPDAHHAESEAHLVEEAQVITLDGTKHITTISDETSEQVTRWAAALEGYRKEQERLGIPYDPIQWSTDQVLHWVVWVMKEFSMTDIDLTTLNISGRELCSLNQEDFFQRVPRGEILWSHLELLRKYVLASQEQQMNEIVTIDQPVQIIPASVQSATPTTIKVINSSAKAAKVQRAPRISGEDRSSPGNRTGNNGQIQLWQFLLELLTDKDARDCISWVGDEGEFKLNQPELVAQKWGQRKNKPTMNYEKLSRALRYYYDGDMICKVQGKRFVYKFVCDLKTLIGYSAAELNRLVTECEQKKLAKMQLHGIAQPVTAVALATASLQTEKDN
# How it was run: as §1
# ERG = biological target: T4, ERG (Homo sapiens, UniProt P11308 1-479); details: protein: recombinant; tags: N-terminal GST; dsDNA, one strand shown
# T4 sequence: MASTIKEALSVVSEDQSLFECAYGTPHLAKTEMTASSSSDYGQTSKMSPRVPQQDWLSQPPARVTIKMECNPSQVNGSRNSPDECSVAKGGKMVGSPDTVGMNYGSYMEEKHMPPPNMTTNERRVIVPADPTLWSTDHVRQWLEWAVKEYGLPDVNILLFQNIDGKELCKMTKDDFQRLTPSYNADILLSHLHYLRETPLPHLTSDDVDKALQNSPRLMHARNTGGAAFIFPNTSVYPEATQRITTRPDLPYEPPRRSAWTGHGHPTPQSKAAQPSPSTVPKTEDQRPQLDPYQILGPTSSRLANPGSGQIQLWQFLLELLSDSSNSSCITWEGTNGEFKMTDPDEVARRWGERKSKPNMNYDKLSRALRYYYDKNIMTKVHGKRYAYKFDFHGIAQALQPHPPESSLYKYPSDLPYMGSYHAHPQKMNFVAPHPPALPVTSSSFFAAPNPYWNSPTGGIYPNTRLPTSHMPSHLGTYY
# How it was run: as §1
# ELF1 = ELF1 (Homo sapiens, UniProt P32519 1-619); details: protein: recombinant; tags: N-terminal GST; dsDNA, one strand shown
# Chain of ELF1 (P32519 whole entry): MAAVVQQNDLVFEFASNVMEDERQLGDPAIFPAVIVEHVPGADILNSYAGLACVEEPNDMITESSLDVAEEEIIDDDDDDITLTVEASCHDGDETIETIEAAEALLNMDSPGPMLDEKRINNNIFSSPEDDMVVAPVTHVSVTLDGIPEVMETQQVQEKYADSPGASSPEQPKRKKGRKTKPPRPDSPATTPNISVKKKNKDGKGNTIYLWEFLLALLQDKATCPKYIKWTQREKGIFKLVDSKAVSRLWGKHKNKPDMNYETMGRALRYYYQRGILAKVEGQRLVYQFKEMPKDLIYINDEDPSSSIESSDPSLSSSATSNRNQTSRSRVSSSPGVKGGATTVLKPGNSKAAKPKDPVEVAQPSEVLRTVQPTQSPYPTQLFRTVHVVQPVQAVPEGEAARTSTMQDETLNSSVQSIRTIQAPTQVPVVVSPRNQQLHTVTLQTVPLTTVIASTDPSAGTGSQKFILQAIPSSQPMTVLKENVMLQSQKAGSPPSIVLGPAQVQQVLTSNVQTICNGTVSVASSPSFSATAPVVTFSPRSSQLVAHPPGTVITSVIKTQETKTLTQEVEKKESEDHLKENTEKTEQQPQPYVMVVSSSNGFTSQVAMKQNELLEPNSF
# How it was run: as §1
# EHF = biological target: T5, EHF (Homo sapiens, UniProt Q9NZC4 1-300); details: protein: recombinant; tags: N-terminal GST; dsDNA, one strand shown
# T5 sequence: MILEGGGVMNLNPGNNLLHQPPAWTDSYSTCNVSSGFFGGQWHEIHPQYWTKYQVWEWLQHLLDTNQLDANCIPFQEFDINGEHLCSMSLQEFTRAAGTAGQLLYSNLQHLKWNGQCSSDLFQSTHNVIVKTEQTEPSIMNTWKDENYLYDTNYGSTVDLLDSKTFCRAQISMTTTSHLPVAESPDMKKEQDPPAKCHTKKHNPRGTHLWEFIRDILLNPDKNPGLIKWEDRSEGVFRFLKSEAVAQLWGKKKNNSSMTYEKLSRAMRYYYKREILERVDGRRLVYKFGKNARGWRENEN
# How it was run: as §1
# SPI1 = SPI1 (Homo sapiens, UniProt P17947 1-270); details: protein: recombinant; tags: N-terminal GST; dsDNA, one strand shown
# How it was run: as §1
# SPIB = SPIB (Homo sapiens, UniProt Q01892 1-262); details: protein: recombinant; tags: N-terminal GST; dsDNA, one strand shown
# Chain of SPIB (Q01892 whole entry): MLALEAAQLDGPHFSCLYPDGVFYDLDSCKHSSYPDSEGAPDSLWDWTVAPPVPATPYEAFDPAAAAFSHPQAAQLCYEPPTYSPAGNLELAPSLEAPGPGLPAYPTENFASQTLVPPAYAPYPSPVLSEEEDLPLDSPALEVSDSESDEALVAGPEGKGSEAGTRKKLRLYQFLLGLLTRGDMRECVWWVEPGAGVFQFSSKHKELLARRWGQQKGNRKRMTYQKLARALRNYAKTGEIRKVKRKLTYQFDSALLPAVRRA
# How it was run: as §1
# ELK3 = biological target: T6, ELK3 (Homo sapiens, UniProt P41970 1-407); details: protein: recombinant; tags: N-terminal GST; dsDNA, one strand shown
# T6 sequence: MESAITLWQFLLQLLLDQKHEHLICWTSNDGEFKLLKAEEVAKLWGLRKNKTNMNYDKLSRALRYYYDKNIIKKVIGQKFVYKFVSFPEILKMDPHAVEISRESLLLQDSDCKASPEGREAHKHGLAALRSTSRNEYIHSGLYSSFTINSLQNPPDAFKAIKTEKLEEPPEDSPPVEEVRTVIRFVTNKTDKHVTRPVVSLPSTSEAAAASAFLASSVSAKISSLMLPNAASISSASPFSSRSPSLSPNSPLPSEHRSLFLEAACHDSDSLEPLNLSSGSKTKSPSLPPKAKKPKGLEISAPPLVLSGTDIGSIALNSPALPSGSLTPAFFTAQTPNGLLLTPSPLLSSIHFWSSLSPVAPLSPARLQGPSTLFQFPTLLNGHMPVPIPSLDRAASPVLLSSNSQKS
# How it was run: as §1
# FEV = biological target: T7, FEV (Homo sapiens, UniProt Q99581 1-238); details: protein: recombinant; tags: N-terminal GST; dsDNA, one strand shown
# T7 sequence: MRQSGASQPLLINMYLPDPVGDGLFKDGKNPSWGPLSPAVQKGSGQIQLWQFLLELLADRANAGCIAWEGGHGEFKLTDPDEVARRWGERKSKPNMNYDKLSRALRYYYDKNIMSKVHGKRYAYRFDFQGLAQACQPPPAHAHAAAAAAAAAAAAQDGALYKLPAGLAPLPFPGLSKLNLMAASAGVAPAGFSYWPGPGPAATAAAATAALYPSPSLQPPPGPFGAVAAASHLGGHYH
# How it was run: as §1
# ETV5 = ETV5 (Homo sapiens, UniProt P41161 1-510); details: protein: recombinant; tags: N-terminal GST; dsDNA, one strand shown
# Chain of ETV5 (P41161 whole entry): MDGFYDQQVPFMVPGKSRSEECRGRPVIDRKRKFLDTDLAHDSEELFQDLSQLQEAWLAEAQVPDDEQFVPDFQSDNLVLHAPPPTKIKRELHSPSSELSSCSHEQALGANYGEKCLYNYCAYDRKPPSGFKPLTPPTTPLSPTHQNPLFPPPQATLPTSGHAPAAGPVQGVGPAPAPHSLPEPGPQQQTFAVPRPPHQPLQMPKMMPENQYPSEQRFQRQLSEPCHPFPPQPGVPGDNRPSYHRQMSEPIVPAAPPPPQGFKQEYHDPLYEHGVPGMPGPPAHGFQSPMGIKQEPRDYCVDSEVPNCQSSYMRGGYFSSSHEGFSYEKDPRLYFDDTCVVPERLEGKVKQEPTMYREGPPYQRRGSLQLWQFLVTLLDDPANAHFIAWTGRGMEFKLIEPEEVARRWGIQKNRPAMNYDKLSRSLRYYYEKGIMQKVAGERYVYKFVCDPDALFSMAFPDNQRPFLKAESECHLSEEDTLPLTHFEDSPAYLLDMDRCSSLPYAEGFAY
# How it was run: as §1
# HSF1 = HSF1 (Homo sapiens, UniProt Q00613 1-529); details: protein: recombinant; tags: N-terminal GST; chain copies: 3; dsDNA, one strand shown
# Chain of HSF1 (Q00613 whole entry): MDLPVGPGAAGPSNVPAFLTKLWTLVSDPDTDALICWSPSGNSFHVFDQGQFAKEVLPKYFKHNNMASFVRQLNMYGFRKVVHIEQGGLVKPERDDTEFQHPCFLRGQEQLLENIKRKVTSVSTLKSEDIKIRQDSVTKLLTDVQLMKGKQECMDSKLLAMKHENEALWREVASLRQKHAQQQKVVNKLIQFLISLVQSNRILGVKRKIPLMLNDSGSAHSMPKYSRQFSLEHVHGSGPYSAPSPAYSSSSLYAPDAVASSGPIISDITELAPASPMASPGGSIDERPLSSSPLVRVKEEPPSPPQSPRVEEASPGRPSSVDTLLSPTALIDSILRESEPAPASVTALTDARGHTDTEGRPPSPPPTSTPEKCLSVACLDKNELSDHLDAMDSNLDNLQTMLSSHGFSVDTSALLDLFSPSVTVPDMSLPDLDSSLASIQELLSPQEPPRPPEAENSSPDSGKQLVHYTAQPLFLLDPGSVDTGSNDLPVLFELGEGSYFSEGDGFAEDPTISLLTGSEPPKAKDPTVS
# How it was run: as §1
# SPIC = biological target: T8, SPIC (Homo sapiens, UniProt Q8N5J4 1-248); details: protein: recombinant; tags: N-terminal GST; dsDNA, one strand shown
# T8 sequence: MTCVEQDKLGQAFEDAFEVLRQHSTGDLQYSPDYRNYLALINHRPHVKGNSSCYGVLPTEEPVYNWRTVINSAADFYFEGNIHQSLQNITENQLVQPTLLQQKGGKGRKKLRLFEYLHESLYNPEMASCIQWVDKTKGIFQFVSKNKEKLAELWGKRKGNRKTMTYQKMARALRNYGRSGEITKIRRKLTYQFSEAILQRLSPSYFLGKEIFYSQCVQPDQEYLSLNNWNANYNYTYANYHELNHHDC
# How it was run: as §1
# ELF4 = ELF4 (Homo sapiens, UniProt Q99607 1-663); details: protein: recombinant; tags: N-terminal GST; dsDNA, one strand shown
# Chain of ELF4 (Q99607 whole entry): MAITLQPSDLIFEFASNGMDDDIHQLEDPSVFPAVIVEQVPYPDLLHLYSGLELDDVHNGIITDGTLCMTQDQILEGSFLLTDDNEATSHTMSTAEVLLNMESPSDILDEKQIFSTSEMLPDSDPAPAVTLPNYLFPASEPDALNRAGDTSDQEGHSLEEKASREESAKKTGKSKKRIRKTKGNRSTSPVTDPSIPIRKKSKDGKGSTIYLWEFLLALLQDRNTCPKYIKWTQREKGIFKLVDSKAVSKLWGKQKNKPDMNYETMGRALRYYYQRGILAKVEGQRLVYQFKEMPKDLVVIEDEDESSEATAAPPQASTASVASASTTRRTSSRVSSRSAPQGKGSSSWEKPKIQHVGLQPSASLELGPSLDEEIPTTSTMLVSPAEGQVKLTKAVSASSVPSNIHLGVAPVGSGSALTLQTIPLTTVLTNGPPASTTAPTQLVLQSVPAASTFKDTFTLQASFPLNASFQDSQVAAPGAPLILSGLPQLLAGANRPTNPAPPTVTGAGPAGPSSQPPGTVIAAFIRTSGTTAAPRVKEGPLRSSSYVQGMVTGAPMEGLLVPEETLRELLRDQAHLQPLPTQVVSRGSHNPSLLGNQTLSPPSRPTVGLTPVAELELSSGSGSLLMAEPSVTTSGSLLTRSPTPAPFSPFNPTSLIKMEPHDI
# How it was run: as §1
# ELK4 = biological target: T9, ELK4 (Homo sapiens, UniProt P28324-2 1-405); details: protein: recombinant; tags: N-terminal GST; dsDNA, one strand shown
# T9 sequence: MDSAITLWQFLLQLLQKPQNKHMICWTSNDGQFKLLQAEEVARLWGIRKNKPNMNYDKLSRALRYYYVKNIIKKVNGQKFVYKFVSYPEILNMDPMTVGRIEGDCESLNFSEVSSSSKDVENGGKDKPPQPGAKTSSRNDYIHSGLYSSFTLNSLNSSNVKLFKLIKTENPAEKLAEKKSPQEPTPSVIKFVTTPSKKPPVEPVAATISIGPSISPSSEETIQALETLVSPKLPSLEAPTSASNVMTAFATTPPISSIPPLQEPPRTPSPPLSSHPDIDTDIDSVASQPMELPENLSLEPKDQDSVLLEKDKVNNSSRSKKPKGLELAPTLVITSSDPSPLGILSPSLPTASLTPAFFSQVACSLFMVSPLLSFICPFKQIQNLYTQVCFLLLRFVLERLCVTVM
# How it was run: as §1
# ETV2 = biological target: T10, ETV2 (Homo sapiens, UniProt O00321 1-342); details: protein: recombinant; tags: N-terminal GST; dsDNA, one strand shown
# T10 sequence: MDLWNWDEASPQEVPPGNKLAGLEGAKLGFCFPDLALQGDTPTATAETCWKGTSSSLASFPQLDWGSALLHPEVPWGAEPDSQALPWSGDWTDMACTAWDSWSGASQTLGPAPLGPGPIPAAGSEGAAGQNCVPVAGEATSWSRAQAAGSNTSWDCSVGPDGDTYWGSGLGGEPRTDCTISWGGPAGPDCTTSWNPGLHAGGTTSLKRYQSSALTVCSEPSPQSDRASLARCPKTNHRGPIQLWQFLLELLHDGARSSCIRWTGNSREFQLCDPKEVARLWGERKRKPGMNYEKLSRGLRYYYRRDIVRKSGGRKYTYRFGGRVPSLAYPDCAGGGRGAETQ
# How it was run: as §1
# ELF3 = biological target: T11, ELF3 (Homo sapiens, UniProt P78545 1-371); details: protein: recombinant; tags: N-terminal GST; dsDNA, one strand shown
# T11 sequence: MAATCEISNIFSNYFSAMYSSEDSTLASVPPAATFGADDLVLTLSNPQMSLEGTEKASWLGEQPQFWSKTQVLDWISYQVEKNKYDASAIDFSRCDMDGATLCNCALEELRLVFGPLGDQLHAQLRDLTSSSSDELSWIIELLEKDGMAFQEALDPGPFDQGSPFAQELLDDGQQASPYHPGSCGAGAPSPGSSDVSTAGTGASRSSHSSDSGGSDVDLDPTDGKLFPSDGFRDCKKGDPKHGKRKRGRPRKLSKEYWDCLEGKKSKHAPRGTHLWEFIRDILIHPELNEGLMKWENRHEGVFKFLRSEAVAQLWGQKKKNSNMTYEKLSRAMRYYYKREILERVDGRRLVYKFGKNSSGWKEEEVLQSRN
# How it was run: as §1
# ETV1 = ETV1 (Homo sapiens, UniProt P50549 1-477); details: protein: recombinant; tags: N-terminal GST; dsDNA, one strand shown
# Chain of ETV1 (P50549 whole entry): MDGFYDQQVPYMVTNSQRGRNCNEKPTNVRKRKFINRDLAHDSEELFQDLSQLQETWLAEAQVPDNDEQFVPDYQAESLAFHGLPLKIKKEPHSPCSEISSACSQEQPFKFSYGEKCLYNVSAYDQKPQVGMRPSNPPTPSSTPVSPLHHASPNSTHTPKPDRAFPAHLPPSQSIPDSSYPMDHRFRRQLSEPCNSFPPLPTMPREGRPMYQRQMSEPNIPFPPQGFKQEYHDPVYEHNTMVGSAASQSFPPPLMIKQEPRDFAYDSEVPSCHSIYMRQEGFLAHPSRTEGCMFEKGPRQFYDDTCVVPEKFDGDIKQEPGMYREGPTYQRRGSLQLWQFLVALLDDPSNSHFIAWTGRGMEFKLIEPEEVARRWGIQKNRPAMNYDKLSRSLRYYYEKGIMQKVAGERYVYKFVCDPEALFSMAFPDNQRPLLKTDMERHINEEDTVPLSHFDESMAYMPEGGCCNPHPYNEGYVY
# How it was run: as §1
sequence,measurement,setting,value
GAAGTT,binding signal,FLI1,"1.76 fold enrichment (6-mer frequency, TF over GST control)"
same,binding signal,ELK1,"1.66 fold enrichment (6-mer frequency, TF over GST control)"
same,binding signal,GABPA,"1.63 fold enrichment (6-mer frequency, TF over GST control)"
same,binding signal,ERG,"1.77 fold enrichment (6-mer frequency, TF over GST control)"
same,binding signal,ELF1,"1.61 fold enrichment (6-mer frequency, TF over GST control)"
same,binding signal,EHF,"1.72 fold enrichment (6-mer frequency, TF over GST control)"
same,binding signal,SPI1,"2.02 fold enrichment (6-mer frequency, TF over GST control)"
same,binding signal,SPIB,"1.72 fold enrichment (6-mer frequency, TF over GST control)"
same,binding signal,ELK3,"1.62 fold enrichment (6-mer frequency, TF over GST control)"
same,binding signal,FEV,"1.62 fold enrichment (6-mer frequency, TF over GST control)"
same,binding signal,ETV5,"1.66 fold enrichment (6-mer frequency, TF over GST control)"
same,binding signal,HSF1,"1.39 fold enrichment (6-mer frequency, TF over GST control)"
same,binding signal,SPIC,"1.76 fold enrichment (6-mer frequency, TF over GST control)"
same,binding signal,ELF4,"1.61 fold enrichment (6-mer frequency, TF over GST control)"
same,binding signal,ELK4,"1.52 fold enrichment (6-mer frequency, TF over GST control)"
same,binding signal,ETV2,"1.58 fold enrichment (6-mer frequency, TF over GST control)"
same,binding signal,ELF3,"1.82 fold enrichment (6-mer frequency, TF over GST control)"
same,binding signal,ETV1,"1.63 fold enrichment (6-mer frequency, TF over GST control)"
